Experimental findings from PubChem BioAssay (NCATS) are described below.

Records with an inconclusive call do not appear. Calls of active or inactive are those of the source. Unless noted, calls follow the shape of the dose curve; as a rule, active = well fitted curve in the direction sought with a large enough effect; inconclusive = small, poorly fitted or top-dose-only effect, or another doubt; inactive = no such curve, though single readings can be large; an effect the other way counts as inactive or inconclusive.

Experiment [1] in a line: qHTS to identify inhibitors of the type 1 interferon - major histocompatibility complex class I in skeletal muscle: primary screen against the NCATS Mechanism Interrogation Plate v5.0 (MIPE) Libary (AID 1347411). Also: nearly all actives have a fitted effect of over 65% in size. Also: potency is read from the fitted curve at half-maximal effect.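 As to activity change, negative = inhibition: plate controls were vehicle for no effect and reference inhibitor for full effect.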 In short, it runs like this: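 Immortalized human myoblasts (C25cl48) with HiBit knocked into endogenous HLA-B*08:01 were stimulated with 4 ng/ml IFN-beta and given compounds in 11-point 1:3 titration from 46 uM. After 24 h at 37 C, lytic HiBiT luminescence was read.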
On the technique in general: Quantitative high-throughput screening tests each substance at several concentrations.

A short description of experiment [2]: Primary qHTS for inhibitors of nuclear receptor binding SET domain protein 2 (NSD2) in an isogenic RCH-ACV NSD2 p.E1099K mutant (9B) (AID 1645876). Also: nearly all actives have a fitted effect of over 70% in size. Also: potency is read from the fitted curve at half-maximal effect.
The nature of experiment [3]: Primary qHTS for inhibitors of nuclear receptor binding SET domain protein 2 (NSD2) in an RCH-ACV wild type WT cells (2C) (AID 1645877). Also: nearly all actives have a fitted effect of over 70% in size. Also: potency is read from the fitted curve at half-maximal effect.
The target of experiment [4] is Phospholipid hydroperoxide glutathione peroxidase GPX4 (Homo sapiens) (UniProt P36969). The experiment in a line: Primary qHTS Assay for Inhibitors of Recombinant Selenoprotein Glutathione Peroxidase 4 (GPX4) (AID 1845192). Also: nearly all actives have a fitted effect of over 65% in size. As to activity change, negative = inhibition: series mostly up to about 50 µM; % is scaled to controls: 0 for no effect and ±100 for the full control effect. To be noted: outcome: dose series up to 50 µM unless noted. In short, it runs like this: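 GR-coupled assay: recombinant GPX4 preincubated 30 min with compound at room temperature; final 200 nM GPX4, 1 mM GSH, 0.5 mM cumene hydroperoxide, 0.5 mM NADPH, 100 nM GR, 0.01% BSA, pH 7.5 Tris. NADPH fluorescence (340/450 nm) read at 0 and 15 min.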

Experiment [5] can be described thus: qHTS drug screen for cell cycle checkpoint inhibitors in PARPi-resistant BRCA-mutant ovarian cancer cell lines. (AID 1963452; calls by dose curve; also: potency is read from the fitted curve at half-maximal effect). To be noted: PEO1/OlaR viability, CellTiter-Glo luminescence, 96 h; for Z-AUC: stronger effect = lower value. In outline:
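PEO1, PEO4 and PEO1/OlaR ovarian cancer cells, 600 per well, exposed 96 h at 37C to a dilution series. Viability read by CellTiter-Glo luminescence, normalized to DMSO and empty wells; activity summarized as Z-AUC.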

The target in experiment [6] is Glutathione peroxidase 1 (Homo sapiens) (UniProt P07203). Kind of experiment: Primary qHTS Assay for Inhibitors of Recombinant Selenoprotein Glutathione Peroxidase 1 (GPX1) (AID 1845191). Also: nearly all actives have a fitted effect of over 65% in size. In short, it runs like this:
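GR-coupled assay: compounds preincubated 30 min at room temperature with GPX1, then reaction started with CHP; final 10 nM GPX1, 1 mM GSH, 0.5 mM CHP, 0.5 mM NADPH, 100 nM GR, 0.01% BSA, pH 7.5 Tris buffer. NADPH fluorescence (340/450 nm) read at 0 and 15 min.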

Experiment [7] in a line: NCATS anti-infectives library activity on HEK293 viability as a counter-qHTS vs the C. elegans viability qHTS (AID 1745854).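 Also: HEK293 cells exposed to compounds for 24 hr before the viability read; % is scaled to controls: 0 for no effect and ±100 for the full control effect.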 In short, it runs like this: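 HEK293 cells (1,500/well) exposed 24 hr at 37C to 1:5 titrations, up to 41.7 uM final; counter-screen to a C. elegans viability qHTS. Viability by CellTiter-Glo luminescence after 10 min at room temperature; digitonin as control.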

Where [8] appears, read: measured here: PEO1 parental Z-AUC.

Sequence of Phospholipid hydroperoxide glutathione peroxidase GPX4 (Homo sapiens) (P36969 whole entry, looked up): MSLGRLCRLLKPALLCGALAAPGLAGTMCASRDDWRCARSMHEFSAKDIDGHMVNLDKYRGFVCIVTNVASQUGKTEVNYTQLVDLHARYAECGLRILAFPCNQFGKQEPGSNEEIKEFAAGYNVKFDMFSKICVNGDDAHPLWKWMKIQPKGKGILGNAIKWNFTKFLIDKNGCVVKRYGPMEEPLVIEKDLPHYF
Sequence of Glutathione peroxidase 1 (Homo sapiens) (P07203 whole entry, looked up): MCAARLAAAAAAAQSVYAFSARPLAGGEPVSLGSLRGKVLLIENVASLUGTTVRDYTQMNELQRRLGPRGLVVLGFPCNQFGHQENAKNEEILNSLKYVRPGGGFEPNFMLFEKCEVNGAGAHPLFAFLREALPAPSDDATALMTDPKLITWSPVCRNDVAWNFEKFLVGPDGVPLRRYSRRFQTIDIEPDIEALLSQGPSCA

For `C[C@H]1CNCCCN1S(=O)(=O)c1cccc2cncc(F)c12`, the Potency result in experiment [1], in experiment [2], in experiment [3] and in experiment [4] was “inactive” throughout. The Z-AUC was -0.978 (inactive) in experiment [5], -0.15 in experiment [5] (setting [8]) and 0.771 in experiment [5] (measured here: PEO4 Z-AUC).

With `C=CC(=O)N1CC(N2CCN(C(=O)CNc3cc(C4(C)CC4)c(Cl)cc3O)CC2)C1`, the Potency result in experiment [1], in experiment [6] and in experiment [4] was “inactive” throughout. For the same compound, the Potency in experiment [2] is 23.5 µM (active). In addition, the Z-AUC in experiment [5] is -0.243 (inactive); in experiment [5] (setting [8]) it was -0.485; in experiment [5] (measured here: PEO4 Z-AUC) it was -0.295.

Take `C=C1C[C@@H]2CC[C@@]34C[C@H]5O[C@H]6[C@@H](O3)[C@H]3O[C@H](CC[C@@H]3O[C@H]6[C@H]5O4)CC(=O)C[C@@H]3[C@@H](OC)[C@@H](C[C@H](O)CN)O[C@H]3C[C@H]3O[C@@H](CC[C@@H]1O2)C[C@@H](C)C3=C`: the activity change, negative = inhibition in experiment [1] is -7.19% [at 8.44 µM] (inactive). Also, the Potency is 0.0014 µM (active) in experiment [2], 0.0011 µM (active) in experiment [3] and 8.9 nM (active) in experiment [5]. Also, the Potency entry in experiment [4] is “inactive”. The Z-AUC in experiment [5] (setting [8]) is -3.01; in experiment [5] (measured here: PEO4 Z-AUC) it was -2.65.

In the case of `Cc1cc(Nc2cc(N)ncn2)c(=O)n2c1C(=O)NC21CCCCC1`, the Potency result in experiment [1], in experiment [7], in experiment [6] and in experiment [4] was “inactive” throughout. In addition, the Potency in experiment [2] is 2.57 µM (active). In addition, the Z-AUC in experiment [5] was -0.649 (inactive); in experiment [5] (setting [8]), 0.752; in experiment [5] (measured here: PEO4 Z-AUC), 0.801.

For the compound `COC(=O)[C@H]1[C@@H](O)[C@@]2(O)c3c(OC)cc(O[C@@H]4O[C@@H]([C@@H](O)CO)CO[C@H]4OC)cc3O[C@@]2(c2ccc(OC)cc2)[C@@H]1c1ccccc1`, the Potency entry in experiment [1] and in experiment [4] was “inactive” each time. Besides, the values for the Potency in experiment [2] and in experiment [3] were 4.68 µM (active) and 2.95 µM (active), respectively. Also, the figures for the Z-AUC in experiment [5], in experiment [5] (setting [8]) and in experiment [5] (measured here: PEO4 Z-AUC) were 1.19 (inactive), 0.913 and 0.648, respectively.

For `Cc1ccc(S(=O)(=O)Nc2cc(-c3ccc(C#N)s3)ccc2C)cc1`, the Potency entry in experiment [1] and in experiment [4] was “inactive” in each case. For the same compound, the figures for the Potency in experiment [2] and in experiment [3] were 0.0468 µM (active) and 0.0417 µM (active), respectively. For the same compound, the results for the Z-AUC in experiment [5], in experiment [5] (setting [8]) and in experiment [5] (measured here: PEO4 Z-AUC) were -2.2 (inactive), -2.3 and -2.13, respectively.

For the compound `CC(C)n1ncnc1-c1cn2c(n1)-c1ccc(O[C@@H](C)C(N)=O)cc1OCC2`, the Potency entry in experiment [1] and in experiment [4] was “inactive” each time. Further, the Potency in experiment [2] and in experiment [3] was 0.934 µM (active) in each case. Besides, the Z-AUC in experiment [5] is -1.61 (inactive); in experiment [5] (setting [8]), -1.38; in experiment [5] (measured here: PEO4 Z-AUC) it was -1.69.

With `O=C(/C=C\n1cnc(-c2cc(C(F)(F)F)cc(C(F)(F)F)c2)n1)NNc1ccccn1`, the results for the Potency in experiment [1], in experiment [2] and in experiment [3] were 2.34 µM (active), 3.72 µM (active) and 3.32 µM (active), respectively. The Z-AUC in experiment [5] is -0.821 (inactive); in experiment [5] (setting [8]), -1.43; in experiment [5] (measured here: PEO4 Z-AUC), -1.79.

On to `CO[C@H]1/C=C/O[C@@]2(C)Oc3c(C)c(O)c4c(O)c(c5c(nc6cc(C)ccn65)c4c3C2=O)NC(=O)/C(C)=C\C=C\[C@H](C)[C@H](O)[C@@H](C)[C@@H](O)[C@@H](C)[C@H](OC(C)=O)[C@@H]1C`, for which the Potency entry in experiment [1] and in experiment [6] was “inactive” each time. In addition, the Potency in experiment [2] is 20.9 µM (active); in experiment [3], 23.5 µM (active). For the same compound, the values for the Z-AUC in experiment [5], in experiment [5] (setting [8]) and in experiment [5] (measured here: PEO4 Z-AUC) were -0.712 (inactive), -1.19 and -1.09, respectively.

With `CC(C)Oc1ccc(-c2nc(-c3cccc4c3CC[C@@H]4NCCO)no2)cc1C#N`, the Potency entry in experiment [1] is “inactive”. Moreover, the values for the Potency in experiment [2] and in experiment [3] were 14.8 µM (active) and 18.6 µM (active), respectively. Also, the Z-AUC in experiment [5] was -0.0463 (inactive); in experiment [5] (setting [8]), 0.729; in experiment [5] (measured here: PEO4 Z-AUC), 1.1.

As to `CC(C)n1cc(-c2ccc3c(c2)N(C)CC3)c2c(NS(=O)(=O)c3ccn(C)n3)ccnc21`, the Potency result in experiment [1], in experiment [2] and in experiment [3] was “inactive” each time. In addition, the Z-AUC is 1.52 (inactive) in experiment [5], 0.948 in experiment [5] (setting [8]) and 0.671 in experiment [5] (measured here: PEO4 Z-AUC).
